Shown are actives, neighbours in structure and some others; about 3.4% of the full set was active somewhere.
TEAD-YAP inh: TEAD-YAP interaction inhibition; HEK-TIYL cells, TEAD-Gal4/YAP UAS-luciferase luminescence; inhibition, % at 9.12 µM; actives 1.4% (n = 640,000); in the data active = inhibition above about 32%;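 also: 0% = median of test compound wells and 100% = reference inhibitor wells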
GPR151 activ: activators of human GPR151 | PathHunter beta-arrestin GPR151 cells, luminescence | Q8TDV0 | actives 1% (n = 650,000) | activation, % at 11.2 µM | AID 1508602; in the data active = activation above about 4.9%;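 also: 0% = median of compound wells and 100% = cells with positive control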
MITF primary: human MITF inhibition, primary screen. AlphaScreen MITF homodimerization, bead proximity signal. inhibition, % at 2.6 µM. actives 0.91% (n = 650,000); in the data active = inhibition above about 50%;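 also: 0% = vehicle wells with protein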
Target sequence (O75030 whole entry, looked up): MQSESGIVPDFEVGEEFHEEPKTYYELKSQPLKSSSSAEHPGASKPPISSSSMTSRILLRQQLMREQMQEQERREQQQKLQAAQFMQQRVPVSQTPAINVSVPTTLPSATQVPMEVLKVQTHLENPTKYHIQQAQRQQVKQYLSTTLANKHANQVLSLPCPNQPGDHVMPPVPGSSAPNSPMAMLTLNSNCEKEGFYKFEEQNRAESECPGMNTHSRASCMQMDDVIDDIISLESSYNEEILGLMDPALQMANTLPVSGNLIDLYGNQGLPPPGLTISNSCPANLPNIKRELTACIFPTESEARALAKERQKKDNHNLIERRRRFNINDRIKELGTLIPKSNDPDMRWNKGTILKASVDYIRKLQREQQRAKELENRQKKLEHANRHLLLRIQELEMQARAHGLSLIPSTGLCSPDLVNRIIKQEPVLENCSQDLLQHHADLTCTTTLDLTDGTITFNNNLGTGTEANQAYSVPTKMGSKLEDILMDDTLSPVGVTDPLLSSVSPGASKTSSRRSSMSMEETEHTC
FBW7 act: activators of human E3 ligase FBW7; Q969H0; AlphaScreen FBW7–phospho-cyclin E peptide binding, activator screen; normalized activity (activation), % at 26.1 µM; actives 0.13% (n = 650,000); AID 1259310; in the data active = normalized activity above about 1.9%;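 also: purified mutant Fbw7 with reduced substrate affinity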
MITF inh conf: human MITF inhibition, confirmation. shares compounds with MITF primary. AlphaScreen MITF homodimerization, biotin/His-MITF beads. inhibition, % at 2.6 µM. actives 16% (n = 4,700);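 active = inhibition above a cutoff derived from the DMSO control wells, cut at about 28% in these data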;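 also: 0% = MITF dimer wells with DMSO only; inhibitors lower the bead chemiluminescence by keeping MITF from dimerizing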
AS interf DR: AlphaScreen optical interference, dose response counter-screen. AID 1259373. IC50, µM. AlphaScreen optical interference counterscreen, cell-free. actives 6% (n = 480). shares compounds with MITF primary; call rule not given here
AS interf ctr: counter-screen: compounds optically interfering with AlphaScreen | LysRS AlphaScreen counterscreen, signal interference, triplicate | AID 1259376 | inhibition, % at 2.6 µM | shares compounds with MITF primary | actives 7.6% (n = 4,700);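 active = inhibition above a cutoff derived from the DMSO control wells, cut at about 30% in these data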
The depositor's hits bear a star; nt = no result given; ! = not active in a repeat.

SMILES | TEAD-YAP inh | GPR151 activ | MITF primary | FBW7 act | MITF inh conf | AS interf ctr | others
COc1ccc(C2C(C(=O)Nc3ccc(C(C)C)cc3)c3ccccc3C(=O)N2c2ccc(OC)cc2)cc1 (stereo not given) | -1.1 | -1.0 | -14.4 | -0.1 | nt | nt
CCOC(=O)CC(=O)CSc1nc2c(cc1C#N)CN(C)CC2 | -8.4 | -0.6 | 52.7* | -0.3 | 23.3 | 4.6
COc1ccc(NC(=O)CNCCN2CCOCC2)cc1 | -1.9 | 0.5 | 93.2* | 0.1 | -9.6 | -3.8
Cc1ccc(Cl)cc1N1CCN(Cc2nnnn2Cc2ccccc2)CC1 | -8.6 | 0.9 | -6.8 | 0.2 | nt | nt
NC(=O)C1CCN(C(=O)c2cc(-c3ccco3)nc3ccccc23)CC1 | -0.6 | -2.1 | 96.9* | -0.6 | 74.6* | -10.8 | AS interf DR=>6.68
CCOc1ccc(-c2cn3c(CC(=O)N4CCN(c5ccccc5)CC4)csc3n2)cc1 | 0.2 | 0.7 | 55.0* | 0.0 | 4.2 | 6.0
CCN1C(=O)C(O)(CC(=O)c2ccc(Cl)cc2)c2cc(Br)ccc21 (stereo not given) | 7.4 | -0.9 | 11.9 | 0.7 | nt | nt
Cc1ccnc(Nc2ccc(NCCNC(=O)c3ccc(F)cc3)nn2)c1 | 3.3 | 0.8 | 55.6* | -1.4 | 60.8* | 93.7*
c1ccc2cc(CN3CCSCC3)ccc2c1 | -5.7 | 0.6 | 57.5* | 0.0 | 0.9 | -0.2
CC(C)(C)C(=O)NC(=S)Nc1cccc([N+](=O)[O-])c1 | -2.9 | -1.6 | 57.7* | 0.2 | -7.5 | -2.7
COc1ccc(CC(=O)Nc2cc(Nc3ccccc3-c3ncccn3)c(C(F)(F)F)cn2)cc1 | -4.3 | 0.5 | -3.1 | -0.2 | nt | nt
Cc1cc2c(cc1S(=O)(=O)C(C)CC(=O)NCc1ccc(Cl)cc1)OCC(=O)N2 (stereo not given) | 3.4 | -0.7 | -6.5 | -0.1 | nt | nt
CCOC(=O)CCn1c(=O)c2c(nc3n(-c4cccc(C)c4)c(C)c(C)n23)n(C)c1=O | -5.8 | 0.3 | -1.7 | -0.2 | nt | nt
CC(C)[C@H]1NC(=O)[C@H]2CN(C(=O)OCc3ccccc3)CCN2C1=O | -9.6 | -1.8 | -3.0 | -0.2 | nt | nt
CCN(CC)c1ccc2cc(Cl)c(=O)oc2c1 | -14.4 | 0.0 | -27.3 | 1.1 | nt | nt
CCCCCC(=O)NNC(=O)Nc1cccc(Cl)c1 | 10.4 | -0.4 | -0.7 | 0.0 | nt | nt
Brc1cccc(CN2CCOCC2)c1 | 0.2 | 0.7 | -4.2 | -0.1 | nt | nt
Clc1cc2c(c3ncccc13)OCN(CC1CCCO1)C2 (stereo not given) | 21.1 | -0.3 | 87.9* | -1.1 | 100.1* | 100.6*
O=C(O)c1ccc(CS(=O)(=O)c2ccccc2)o1 | 5.9 | 0.1 | 55.9* | -0.7 | 74.2* | 13.5 | AS interf DR=>6.48
Cn1c(SCc2ccccc2)nnc1C1CCCN1C(=O)C1CCCO1 (stereo not given) | 7.9 | -0.5 | 3.7 | -0.1 | nt | nt
OCCN(Cc1ccccc1)Cc1ccc(C(F)(F)F)cc1 | 1.4 | 2.5 | 52.3* | 0.0 | -2.7 | 0.5
CCOc1ccccc1C(=O)N/N=C/c1cc([N+](=O)[O-])cc(OC)c1O | -5.6 | -0.5 | -13.8 | -0.2 | nt | nt
COc1cccc(C(=O)NNC(=O)C(=O)NCCO)c1 | 4.6 | 1.1 | 61.5* | 1.4 | -5.9 | 3.1
COc1cc(OC)c(OC)cc1/C=N/NC(=O)CC1C(=O)NN=C1C (stereo not given) | 12.7 | 0.3 | 66.4* | 0.0 | 1.1 | -2.9
Cc1nc2c(C(=O)NCc3ccccn3)cnn2c(C)c1Cc1ccccc1Cl | -3.0 | 1.4 | -6.7 | -0.5 | nt | nt
SMILES | TEAD-YAP inh | GPR151 activ | MITF primary | FBW7 act | MITF inh conf | AS interf ctr | others
Nc1ccc(O)c(C(=O)O)c1 | -4.5 | -2.1 | 74.7*! | 0.1 | 81.8* | -4.9 | AS interf DR=>6.48
CCC(C)c1ccccc1OCCCNCCCOC (stereo not given) | 0.8 | 0.5 | 60.1* | -0.1 | 3.1 | 0.9
CCOC(=O)c1c(C)n(C(=O)c2ccco2)c(=O)n1C(=O)c1ccco1 | 6.9 | 1.9 | 15.6 | 0.9 | nt | nt
CCN1CCN(CCC(=O)Nc2ccc3c(c2)OCCO3)CC1 | 1.3 | -0.8 | 104.0* | 0.1 | -10.2 | 0.1
c1ccc(-c2ccc(SCc3cccnc3)nn2)nc1 | -28.8 | -2.6 | 85.3* | -1.7 | 99.4* | 100.3*
COc1ccc(S(=O)(=O)N2CCC(c3nnc(-c4ccccc4C)o3)CC2)cc1OC | -1.2 | -2.1 | -3.7 | 0.0 | nt | nt
O=C1CCCN1CCCNc1ccc(Cl)nn1 | 0.8 | -1.5 | 83.7* | -0.2 | 7.6 | 9.0
O=C(CNCCc1ccc(Cl)cc1)Nc1ccc(C(=O)N2CCCCC2)cc1 | 5.7 | 0.2 | 58.3* | 0.0 | 9.3 | 20.9
CC1(C)CC(=O)c2cc(C(=O)Nc3ccccc3Cl)c(=O)n(-c3ccccc3)c2C1 | -10.6 | 0.9 | 4.6 | 0.4 | nt | nt
CCN1CCN(CCCCOc2ccc(CCC(C)=O)cc2)CC1 | -5.8 | -0.8 | 66.1* | -0.3 | 10.2 | 19.2
Cn1cccc1CN1CCN(Cc2ccc(Br)cc2)CC1 | -8.2 | 0.8 | 44.9 | 0.0 | nt | nt
N#CC1(Nc2ccc(Br)cc2)CCCCC1 | -0.2 | -0.2 | -6.4 | -0.1 | nt | nt
CC(C)CC(=O)N1CCN(Cc2ccncc2)CC1 | -1.9 | -1.4 | 65.2* | 0.1 | 7.7 | 13.9
CC(c1ccc([N+](=O)[O-])cc1)c1nc(-c2ccncc2)no1 (stereo not given) | -3.5 | -1.0 | 12.6 | -0.3 | nt | nt
CN(C)c1c([N+](=O)[O-])cc([N+](=O)[O-])c2cccnc12 | 6.8 | 1.1 | 54.0* | -0.6 | 19.2 | 68.0*
O=C(Cc1cn(-c2ccc(NCCN3CCOCC3)nn2)c2ccccc12)NCCCN1CCCC1=O | -3.5 | 0.8 | 58.8* | 0.1 | 5.4 | 2.1
O=C1CC(C(=O)Nc2nc3ccc(Cl)cc3s2)c2ccccc21 (stereo not given) | -1.8 | 1.6 | -0.7 | -0.2 | nt | nt
Cc1ccc(Cl)cc1NS(=O)(=O)c1ccc2c(c1)CCN2C(=O)CCC(=O)O | 10.6 | -0.7 | 13.8 | 0.3 | nt | nt
COc1ccc(NC(=O)C2=C(C)NC(=S)NC2c2cccc(OC)c2)cc1 (stereo not given) | -0.4 | 1.0 | 13.1 | -0.1 | nt | nt
COc1cccc(CN2CCN(C3CCCC3)CC2)c1 | -3.9 | 0.7 | 64.9* | 0.1 | -7.2 | -2.8
CCC(C)NS(=O)(=O)c1ccc2c(c1)NC(=O)C(C)C(=O)N2 (stereo not given) | 0.6 | -0.1 | 20.6 | 1.4 | nt | nt
CCOc1ccc2oc(C(=O)OCC(=O)Nc3sccc3C#N)c(C)c2c1 | -23.4 | -3.5 | 11.7 | 0.3 | nt | nt
COC(=O)c1ccc(Cl)c(NS(=O)(=O)c2ccc(OC)c(Cl)c2)c1 | -0.8 | 1.4 | -13.7 | -0.1 | nt | nt
CC1(C)CC(=O)C=C(NCCN2CCN(C(=O)Nc3ccc(Cl)c(Cl)c3)CC2)C1 | 0.3 | 1.8 | 73.5* | 0.0 | 8.7 | 10.1
Cc1ccc(OCC(=O)N2CCOCC2)cc1 | -11.4 | -0.9 | -0.9 | -0.1 | nt | nt
SMILES | TEAD-YAP inh | GPR151 activ | MITF primary | FBW7 act | MITF inh conf | AS interf ctr | others
O=c1[nH]c(Nc2ccccc2)nnc1Cc1ccccc1Cl | 4.4 | 0.0 | -7.2 | 0.1 | nt | nt
Cc1cc(C)cc(N=c2c([N+](=O)[O-])nn(-c3ccc4c(c3)OCCO4)n2O)c1 | -2.9 | 2.1 | 8.6 | -0.3 | nt | nt
CC(C)NC(=O)/C(C#N)=C/c1ccc(-c2ccc([N+](=O)[O-])cc2Br)o1 | -18.4 | 0.5 | 72.6* | -0.1 | 76.6* | -20.2 | AS interf DR=>7.06
CCOC(=O)C1CCN(C(=O)c2cc3nc(-c4ccc(OC)cc4)cc(C(F)(F)F)n3n2)CC1 | -3.5 | -0.7 | 61.2* | -0.3 | -4.1 | -7.8
CCOC(=O)c1c(NC(=O)CSc2nnc(CNC(=O)Cc3ccc(OC)cc3)n2-c2ccccc2OC)sc2c1CCCC2 | -2.6 | -0.2 | 23.5 | 0.6 | nt | nt
N#CC1=C(N)N(c2ccc(F)cc2)C2=C(C(=O)CCC2)C1c1cccs1 (stereo not given) | 3.7 | 0.3 | -41.4 | -0.2 | nt | nt
CCc1nc(SCC(=O)c2ccc(OC)cc2)n[nH]1 | -7.9 | -0.5 | 50.6* | -0.1 | 8.0 | 13.0
COc1ccc(COCC(O)CNCCCN2CCOCC2)cc1OC (stereo not given) | 9.1 | -0.6 | 53.5* | 0.1 | -6.6 | -2.4

Source: PubChem
